{"source": "paper PMC12136788", "binders": {"B1": {"name": "chr11:6247107:6247108:+_ENSMUSG00000020456_ENSMUST00000003461|mus_mus|FALSE|FALSE (ssRNA)", "RNA": "GGGAGUUCUACAGUCCGACGAUCAAACAUAGGUUCGUCCAUCUCAUUGUGGCCAUUUCGUCGAUAACACACCAGAUCAACUACAACAUCCUUGUGGAAGGUGUUUCUCCACUCAGCUGCCACCUUGCAUACAUACAUGACAGCCAACAGAGGAUUGAGCAUCA"}, "B2": {"name": "chr15:76911001:76911002:-_ENSMUSG00000033565_ENSMUST00000166610|mus_hu|motif|central (ssRNA)", "RNA": "GGGAGUUCUACAGUCCGACGAUCAAGAGCAUGACAAAAUAAAAACACACAAAUUUACGUCUGAUGUUCACCUUGCCCACGGUUUUUUUUUCCUAUCUUAAAACAGUGCAAACAGGUAACUUAUGCUUUUAAAACACCACGACCCAACAGAGGAUUGAGCAUCA"}, "B3": {"name": "chr17:17165348:17165349:-_ENSG00000141030_ENST00000268717|hu_mus|motif|central (ssRNA)", "RNA": "GGGAGUUCUACAGUCCGACGAUCUAUUUGAGAGGUGUAUUUAGGCAGCUGUUGUACUUUGCCAAGUAAUAUCAAAGACACGGGAAUAUACUUUUUAUAUGAUUCCAACAUGAUAUGGCUGACGGCCAUGGCAGGAGUAGUUAUCAACAGAGGAUUGAGCAUCA"}, "B4": {"name": "chr8:74858975:74858976:-_ENSG00000154582_ENST00000284811|hu_mus|hu_hu_hu_mus_True|8_48 (ssRNA)", "RNA": "GGGAGUUCUACAGUCCGACGAUCGACCUUGUAGGUAAAAUACAUGCACACUUUUGAUAGCACAUGUGAGGGGAUCUCUCUAAAAUUGACCUCAUUGGUUUCAUUCUCAGCAAACUGACCUGGACCACUCAACAUGGCCUUUAUCAACAGAGGAUUGAGCAUCA"}, "B5": {"name": "chr2:48026839:48026840:+_ENSG00000116062_ENST00000540021|hu_hu|hu_hu_hu_mus_False|48_88 (ssRNA)", "RNA": "GGGAGUUCUACAGUCCGACGAUCAUAGUGAGCCACUAGCGUCCUAAAUCUCGAACAGUGGCGGUCAUCCGAAAACUGGCCGAUGAAAAACUUUCCCAGUGAAGUGUCCACAAAGCAAACACCAUACACACGAGUGUGACCAGACAACAGAGGAUUGAGCAUCA"}, "B6": {"name": "chr11:86535762:86535763:-_ENSMUSG00000047126_ENSMUST00000103186|mus_hu|FALSE|FALSE (ssRNA)", "RNA": "GGGAGUUCUACAGUCCGACGAUCUGCAAAGCACUGAAUGACUUUAUUUGGGACGUUAGCCCUUAGGUACACACUAAGUGCCAAUGUAGGGUCCACAGAUUUCACAAGAUCACCCAGUUCUUCAGAACAUUCCAGCUUAUCUUCCAACAGAGGAUUGAGCAUCA"}, "B7": {"name": "chr7:118226368:118226369:-_ENSMUSG00000005610_ENSMUST00000162415|mus_hu|FALSE|FALSE (ssRNA)", "RNA": "GGGAGUUCUACAGUCCGACGAUCCAGCAGCUGCCACCGCAGCUGCCUCCUCAGGAUCCGGUCGUCGGGGAUAGGGAAGGGAGGGGAAAGGGGAACGGAAAACAAAAAAAAGGGGGAGGGAAGGGGGAGGAAGGAGUCGGGGACCAACAGAGGAUUGAGCAUCA"}, "B8": {"name": "chr19:8913615:8913616:-_ENSMUSG00000071658_ENSMUST00000096259|mus_hu|mus_mus_mus_hu_False|18_18 (ssRNA)", "RNA": "GGGAGUUCUACAGUCCGACGAUCAGGGUACCAAAACCUUCUGCCUGAAAUGGGUGCCCCACCCAGUAGGGAGUUGCAGCUGAAAGUAUCUGAUGCAGAAGCAGUGACUAUACGAAAGGUCACUAGAGGGGAGGGCCAGGCCAGCAACAGAGGAUUGAGCAUCA"}, "B9": {"name": "chr17:65740002:65740003:+_ENSG00000130935_ENST00000581375|hu_hu|hu_hu_hu_mus_False|98_108 (ssRNA)", "RNA": "GGGAGUUCUACAGUCCGACGAUCAACCCGUUCUUGCCUGGAUGAAGAACAGGAAGAUUCAUAUUAAAAAAAAUAUAUAUCCAUCAAGUUAGGUGUGGUGGCCACACCUUUACUCCCAGCACUUUGGGAGGUGGAUCUCUGAGUCAACAGAGGAUUGAGCAUCA"}, "B10": {"name": "chr16:2758876:2758877:+_ENSG00000167977_ENST00000301738|hu_hu|FALSE|FALSE (ssRNA)", "RNA": "GGGAGUUCUACAGUCCGACGAUCAAUUUUAGUGAAUUAAGUCUUAAUAUCUUUAAAUUAAAAAAACCACAAGCCUAUCUACUAUGUCAAGGUCAAAAAUCAAACAACGCUAAGCGGCCAGCAGCUCCCCAGAGAGGAUGCCCACAACAGAGGAUUGAGCAUCA"}, "B11": {"name": "chr18:43483763:43483764:-_ENSMUSG00000024501_ENSMUST00000121805|mus_mus|FALSE|FALSE (ssRNA)", "RNA": "GGGAGUUCUACAGUCCGACGAUCUGCAGAAUCUACCUUAGUGGCCUGUCUGAUCGCAUGCAUGUAAGUGGGGGUGGGGUGGGGGUGGGGUUCAAAGAAAUUGAGAGUAUGCAAAAACAGAAACCAAAGCAAUUCAUAAAGCUACAACAGAGGAUUGAGCAUCA"}, "B12": {"name": "chr7:90019433:90019434:+_ENSMUSG00000057706_ENSMUST00000082237|mus_hu|motif|central (ssRNA)", "RNA": "GGGAGUUCUACAGUCCGACGAUCAAAUAAUACAGUGUUCUUUGCCAUAAGGCCAUACUAAAAUAAAAAGAUUUAACCCAGCGGCAAAAAAGUUCACUGAACUUAAAUUAAAAUACUUGUAAACAUCUUUGCAAUAUGAAAUAUCAACAGAGGAUUGAGCAUCA"}, "B13": {"name": "chr7:90019490:90019491:+_ENSMUSG00000057706_ENSMUST00000082237|mus_mus|FALSE|FALSE (ssRNA)", "RNA": "GGGAGUUCUACAGUCCGACGAUCUCCGUCACAAUCGUGUGAUUAUUAAAAUAAUACAGUGUUCUUUGCCAUAAGGCCAUACUAAAAAUAAAAAGAUUUAACCCAGCUACAAAAAAGUUCACUGAACUUAAAUUAAAAUACUUGCAACAGAGGAUUGAGCAUCA"}, "B14": {"name": "chr18:43483763:43483764:-_ENSMUSG00000024501_ENSMUST00000121805|mus_hu|FALSE|FALSE (ssRNA)", "RNA": "GGGAGUUCUACAGUCCGACGAUCGCAGACUCUUUUACCUUAGUGGCCUGUCUGAUUGCAUGCAUGUAAAUGGGGGGAGGGGAGUCAAACAAAUCAAGGCUAUGCAUAAACAGAAAACAAAGCAAUAUUCGUAAAGCUAGGCAACAACAGAGGAUUGAGCAUCA"}, "B15": {"name": "62932219_62936930_2744_CDS_ENSG00000061987_ENST00000546600|human|control|control (ssRNA)", "RNA": "GGGAGUUCUACAGUCCGACGAUCCAUAUUAACUAAACCAGUUUCUAACAAUUUGGCAACAGCAAAAAGAGAUGGUUCCUUAUUAUUUCCAUAGGCCAUAUCCAUUGCUUCUAGAGACAAGGAGCAAAGUGCAUUUAUUAAAUGCAACAGAGGAUUGAGCAUCA"}, "B16": {"name": "chr7:56126341:56126342:+_ENSG00000146731_ENST00000540286|hu_mus|hu_hu_hu_mus_True|8_78 (ssRNA)", "RNA": "GGGAGUUCUACAGUCCGACGAUCCAUGUUUCUCCUCUUGGCUCUGCGCAGAGCUACUAUGCCUUCUUUCGCAAGGGCAUCUAAGGAAAAGGGGUCAAUCCCCUUUUGAUUAAUAACGACAAAUCCUUUAUCUGAAUCACCACACAACAGAGGAUUGAGCAUCA"}, "B17": {"name": "chr4:107545374:107545375:+_ENSMUSG00000028613_ENSMUST00000106731|mus_hu|FALSE|FALSE (ssRNA)", "RNA": "GGGAGUUCUACAGUCCGACGAUCUGAUGGAUAGCCACAAAGCAUAAUCAUCUUAUUUACAAAAAACAAAUGCCCCAAAACCUAAAAAAGCCCCCCCAGCAACCAAACAUCUUCUGUAAAUAUAGUUUUUAAAUGAUGAGUAAGCAACAGAGGAUUGAGCAUCA"}, "B18": {"name": "chr1:10192443:10192444:+_ENSG00000130939_ENST00000377157|hu_hu|FALSE|FALSE (ssRNA)", "RNA": "GGGAGUUCUACAGUCCGACGAUCGACAGCCGCCAUGUAACUGAGAGCAGCCUCACGGGUUUCGCCAUUUAACAAAAUACUAUGCAGAAUCUUAAAAAGCUCUUGCCUUCCGAGCUCUAAGUAAUGCUGCAAUGAUUGGCUAACCAACAGAGGAUUGAGCAUCA"}, "B19": {"name": "chr7:90019433:90019434:+_ENSMUSG00000057706_ENSMUST00000082237|mus_hu|mus_mus_mus_hu_True|78_98 (ssRNA)", "RNA": "B12 RNA with U38C, C39U, U42G, G43C, C45A, A46U, C57U, U58A, G82U, G83A"}, "B20": {"name": "160625162_160625282_3606_3pUTR_ENSG00000136536_ENST00000259050|human|control|control (ssRNA)", "RNA": "GGGAGUUCUACAGUCCGACGAUCAAAACUACCACCCUUAAAUUUUAUAUUUUUGCUUUAAGACAGACAAUGCAAAGGUAACUGGCAAGAGGUGAGCAAAUGUUUUAGAACAUUUAUAUUAUUGCUUAAAAUGAGAUUUGAAAUCAACAGAGGAUUGAGCAUCA"}, "B21": {"name": "chr14:78183846:78183847:+_ENSG00000119705_ENST00000557342|hu_hu|hu_hu_hu_mus_False|18_98 (ssRNA)", "RNA": "GGGAGUUCUACAGUCCGACGAUCUCUCAGAAAUCUUUCUUUCUUUUAUGUUUGAGCUCCGUGCAAAGCCUUUGCUCUUUGAGCUUGAACGUGGAUCUAUGGGAGGGAAAGCACUGUAUUUUCCUGUAAUUUUUUUUUUAAAGACAACAGAGGAUUGAGCAUCA"}, "B22": {"name": "chr7:135123436:135123437:+_ENSMUSG00000030795_ENSMUST00000077609|mus_mus|FALSE|FALSE (ssRNA)", "RNA": "GGGAGUUCUACAGUCCGACGAUCGCCUCCGCGACCAUUUCCACCACCCCGAUUGAAGUCAGCUCGGCGGGUAGCAAAUGAAACUUUAAUAGGAUUCCCAGAGAAUUCUUUACCAUCAAACCAGUCGAUAGCUGCUUUAGCAGACAACAGAGGAUUGAGCAUCA"}}, "note": "Residue numbers refer to the chain shown, from its start. Over roughly 24,000 sequences, “enrichment r” has its median near 0.99; the highest 2% begin near 3.7. The sample holds the highest values, similar sequences and a random draw of the others, so the mix is not that of the screen."}
{"molecular_target": "T1, UNK ZnF1-3 (human, UniProt Q9C0B0 31-174)", "T1 sequence": "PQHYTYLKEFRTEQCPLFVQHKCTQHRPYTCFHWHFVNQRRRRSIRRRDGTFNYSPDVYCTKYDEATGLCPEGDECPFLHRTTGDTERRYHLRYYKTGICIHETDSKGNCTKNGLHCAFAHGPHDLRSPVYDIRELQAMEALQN", "assay": "nsRBNS (natural sequence RNA bind-n-seq); RBNS binding buffer (assumed for nsRBNS): 25 mM Tris pH 7.5, 150 mM KCl, 3 mM MgCl2, 0.01% Triton X-100, 500 ug/ml BSA, 20 U/ml SUPERase-In, 4 C; UNK is unkempt and MSI1 is Musashi-1; names of the RNAs are library labels; protein concentration not given here; high values mean tight binding", "units": {"binding signal": "enrichment R"}}
{"binder": "B1", "binding signal": 0.764}
{"binder": "B2", "binding signal": 1.59}
{"binder": "B3", "binding signal": 1.03}
{"binder": "B4", "binding signal": 0.645}
{"binder": "B5", "binding signal": 1.19}
{"binder": "B6", "binding signal": 0.581}
{"binder": "B7", "binding signal": 1.19}
{"binder": "B8", "binding signal": 1.83}
{"binder": "B9", "binding signal": 0.827}
{"binder": "B10", "binding signal": 3.89}
{"binder": "B11", "binding signal": 5.48}
{"binder": "B12", "binding signal": 3.64}
{"binder": "B13", "binding signal": 3.65}
{"binder": "B14", "binding signal": 1.62}
{"binder": "B15", "binding signal": 1.11}
{"binder": "B16", "binding signal": 0.804}
{"binder": "B17", "binding signal": 2.81}
{"binder": "B18", "binding signal": 1.03}
{"binder": "B19", "binding signal": 3.77}
{"binder": "B20", "binding signal": 8.45}
{"binder": "B21", "binding signal": 0.693}
{"binder": "B22", "binding signal": 1.3}
